# From PubChem BioAssay (NCI)
# Where “and” joins values, the source holds several entries; their conditions need not be identical. Equal values may be shown once. The panel holds about 83,000 compounds, 20% with a hit somewhere; the sample as a whole holds those more often.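 Single-concentration screen, 48 h exposure, 96-well plates. Endpoint: percent growth. Below 10 = active.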 Calls of active or inactive are those of the source.
# Tested on: SNB-75 CNS
# Experiment: NCI-60 one-dose screen, 48 h (100 = growth as untreated, 0 = no growth, -100 = all killed)
# Settings: 10 µM
# Experimental: Growth inhibition of the SNB-75 human tumor cell line is measured as a screen for anti-cancer activity. Cells are grown in 96 well plates and exposed to the test compound for 48 hours. Compounds are tested at a single concentration, which is 10^-5 M for most compounds. The reported endpoint is percent growth (GI% or GIPRCNT), where numbers from 0 - 100% represent growth inhibition, and numbers from -100% - 0 represent cell death. For example, a value of 40 represents 60% growth inhibition. A value of 0 means no net growth occurred over the course of the experiment. A value of -40 indicates 40% of cells at the beginning of the experiment died by the end of the experiment. A value of -100 means all cells are dead at the end of the experiment.
# NCI-60 Human Tumor Cell Lines Screen was performed using the standard one-dose NCI protocol, which is described in more detail at https://dtp.cancer.gov/discovery_development/nci-60/default.htm.
# Compounds with GIPRCNT values below 10 were considered active. Activity score was based on GIPRCNT using the following formula: […]
# Score is 0 for GIPRCNT values of 100 or above, 50 for GIPRCNT values of 0, and 100 for GIPRCNT values of -100.
row,SMILES,growth
1,CC(=O)/C=C/c1ccc(OCc2ccc(C(C)(C)C)cc2)cc1,94.7% (inactive)

# Same assay, conditions: 10 µM unless noted
row,SMILES,growth
1,C/C(=C(\c1ccc(OCCN2CCOCC2)cc1)c1ccc(OC(=O)C2CCCCC2)cc1)c1ccc(Cl)cc1,109% (inactive)
2,Nc1n[nH]c2cccc(C#Cc3cccc(NC(=O)c4ccc(N5CCOCC5)c(C(F)(F)F)c4)c3)c12,-25.6% (active)
3,O=C1N=c2ccccc2=C1c1sc(=S)n(C2CC(=O)N(c3ccc(Cl)cc3)C2=O)c1O (stereo not given),86.1% (inactive)
4,CCOC(=O)c1ccc(Nc2ncnc3c2cnn3-c2cccc(F)c2)cc1,82.1% (inactive)
5,CCCN1C(=O)/C(=c2\sc3n(c2=O)C2C(NN=3)N(CC)C(=O)N2CC)c2ccccc21 (stereo not given),17.2% (inactive)
6,O=C1/C(=C/c2cn(-c3ccccc3)nc2-c2ccccc2)SC(=S)N1c1ccccc1,97.2% (inactive)
7,COc1ccc(C(c2cc(OC)c(OC)c(OC)c2)n2ccnc2)cc1O (stereo not given),56.7% (inactive)
8,C#CCOCC1CN(C)C(=O)O1 (stereo not given),98.5% (inactive)
9,NS(=O)(=O)c1ccc(C(=O)N=Nc2c(O)[nH]c3c(F)cccc23)cc1,97.7% (inactive)
10,C=CCOc1ccc(/C=C2\SC(=S)N(CCc3ccc(O)cc3)C2=O)cc1,82% (inactive)
11,COc1cc2cc(NCc3ccncc3)nc(C)c2cc1OC,97% (inactive)
12,COc1ccc(/C=C(\C#N)c2cc3ccccc3[nH]2)cc1,18.6% (inactive)
13,CCOC(=O)CC1CSC(c2cccc(Cl)c2)=N1 (stereo not given),106% (inactive)
14,O=C1C=C(Nc2ccccc2)c2ncccc2C1=O,-97.1% (active)
15,Cc1c(C(=O)OCCCCOC(=O)c2c(C)n(C)c3scc[n+]23)[n+]2ccsc2n1C,80.5% (inactive)
16,COc1ccc(-c2nn3c(-c4cc(F)c(Cl)cc4Cl)nnc3s2)cc1,7.7% (active)
17,O=C(/C=C\c1ccc(Cl)c(Cl)c1)c1ccccc1,98.5% (inactive) and 99.9% (inactive)
18,CCC(=C(c1ccc(OCCCN(C)C)cc1)c1ccc(OCCCN(C)C)cc1)c1ccc(Cl)cc1,-96.6% (active)
19,CONC1=Nc2cc(NC(N)=NCc3ccccc3)c(N(C)C3CCCCC3)cc2OC1,40.9% (inactive)

row,SMILES,growth
1,CCOc1nc(-c2ccccc2)cc2c(O)c(C(=O)N/N=C/c3ccc(N(C)C)cc3)[nH]c(=O)c12,124% (inactive)
2,O=C(Nc1ccc2ccccc2c1)c1cc2ccccc2cc1O,103% (inactive)
3,Cc1ccccc1SSc1ccccc1C,123% (inactive)
4,Cc1n(Cc2ccc3ccccc3c2)c(Cl)c(Cl)[n+]1Cc1ccc2ccccc2c1,-1.79% (active)
5,C[C@]12CCc3c(ccc4cc(O)ccc34)[C@@H]1C[C@H](O)[C@@H]2O,116% (inactive)
6,COc1ccc(N2CCN(S(=O)(=O)c3oc(-c4ccccc4)nc3C#N)CC2)cc1,93.4% (inactive)
7,CC1=CC=C(NC(=O)/C=C/c2ccccc2)CC1Nc1nccc(-c2cccnc2)n1 (stereo not given),8.46% (active)
8,COC(=O)c1c2c(c(C)[n+]([O-])c1C)C(=O)C(NCCN1CCOCC1)=CC2=O,106% (inactive)
9,C=C1C(=O)O[C@@H]2[C@H]3[C@H](COC(C)=O)[C@@H](OC(C)=O)C[C@H]3C(=C)[C@@H](O)C[C@@H]12,74.8% (inactive)
10,Cn1cc(C2=C(c3cccc4ccccc34)C(=O)NC2=O)c2cc(Br)ccc21,37.9% (inactive)
11,Cc1c(C(C)(C)O)cn2ncnc(Oc3ccc(NC(=O)Nc4ccc(Cl)c(C(F)(F)F)c4)cc3)c12,33.8% (inactive)
12,COc1ccc(Nc2nn3c(SCC(=O)c4ccc(C)cc4)nnc3s2)cc1,95.7% (inactive)
13,COC(=O)/C=C1/SC(N2N=C(c3cccs3)CC2c2ccc(F)cc2)=NC1=O (stereo not given),48% (inactive)
14,COCCn1cc(-c2nc(-c3cn(CCOC)c4ncccc34)cs2)c2ccccc21,64.6% (inactive)
15,O=C1C(N2CCOCC2)=C(I)C(=O)c2ncccc21,66.3% (inactive)
16,CC(C)(C)c1cc(C(C)(C)c2ccccc2)cc(Cc2cc(C(C)(C)c3ccccc3)cc(C(C)(C)C)c2O)c1O,94.5% (inactive)
17,COc1cc(N=Nc2ccc(O)c3ncccc23)c2ncccc2c1,41.9% (inactive)
18,COc1ccc(-c2[nH]c3ccccc3c2-c2ccc(OC)cc2)cc1,31.5% (inactive)
19,Nc1nc(N)c2c(n1)NC(c1ccc(Cl)cc1)CC(c1cccc(Nc3ccncc3)c1)=N2 (stereo not given),67.2% (inactive)

# Same assay, conditions: 100 µM
row,SMILES,growth
1,CC(=O)/C=C/c1ccc(OCc2ccc(C(C)(C)C)cc2)cc1,-11.6% (active)
